From paper PMC5540273 (PLoS ONE, 2017)

System: BMPR1A
Conditions: concentration: 1 μM, replicates: in singlicate; n = 1
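Note: KINOMEscan kinase panel screen.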

SMILES | %Inh
Cc1cccc(-c2cc(-c3c[nH]nc3-c3ccccn3)ccn2)c1 [GW679395] | 0%
COc1ccc(-c2coc3ccc(-c4nnc(SCc5cccc(C#N)c5)o4)cc23)cc1 | 14%
COc1ccc(CNC(=O)NC2CCN(c3ccnc(Nc4ccc(F)cc4)n3)C2)cc1 (stereo not drawn) [GSK1379706] | 6%
COc1cc2ncn(-c3cc(OCc4ccncc4Br)c(C(N)=O)s3)c2cc1OC [GW854278] | 8%
Cc1nnc(-c2ccc(C)c(-c3ccc(C(=O)O)cc3)c2)o1 [GW608005] | 0%
COc1cc2ncn(-c3cc(OCCCc4ccccc4)c(C(N)=O)s3)c2cc1OC [GSK205189] | 0%
Cc1cc(Nc2nc(-c3cccc(C)n3)nc3ccccc23)ccn1 [GW872411] | 3%
Cc1ccc(-c2ccc3c(ccc4sc5c(c43)NC[C@@H](C)N=C5N(C)C)n2)cn1 | 0%
CCc1ccc(-c2ccc3c(c2)-c2nn(C)cc2S(=O)(=O)N3C)cc1 | 0%
Nc1n[nH]c2ncc(-c3ccccc3)cc12 [SB-517081] | 2%
Nc1ncnc2c1ncn2-c1cccc2ccccc12 [SKF-97184] | 0%
O=C(NCCNc1ccnc(Nc2ccc(F)cc2)n1)Nc1ccc2c(c1)OCO2 [GSK1379882] | 0%
O=C(Nc1n[nH]c2nc(-c3ccccc3)c(Br)cc12)C1CC1 [SB-708998] | 16%
Cl.NS(=O)(=O)c1cccc(Nc2cc(-c3ccc(F)cc3)n[nH]2)c1 [GW824645] | 7%
O=C(Nc1ccc2c(c1)OCO2)NC1CCN(c2ccnc(NCc3ccc(F)cc3)n2)CC1 [GSK1379859] | 0%
CC(C)(C)c1ccc(C(=O)Nc2cn3cc(-c4ccccc4)ccc3n2)cc1 | 8%
C[C@@H]1CC[C@H](C(=O)NC2CCCCC2)CN1c1cc(-c2ccc3c(N)n[nH]c3c2)nc(N)n1 [GSK2291363] | 0%
O=C(Nc1n[nH]c2nc(-c3ccccc3)c(Cl)cc12)C1CC1 [SB-734909] | 9%

SMILES | %Inh
COC(=O)c1c(-c2ccccc2)c2cc(Br)ccc2c(=O)n1Cc1ccc(NC(=O)CCC(=O)O)cc1 | 0%
O=C(Nc1n[nH]c2cc(-c3ccccc3F)ccc12)C1CC1 [SB-733371] | 21%
Cc1nc(N(C)[C@H]2CN(C(=O)CC#N)CC[C@H]2C)c2cc[nH]c2n1 | 0%
Cc1nn2c(=O)cc(N3CCOCC3)nc2n1Cc1cccc(Cl)c1Cl [GSK2342769] | 0%
Cc1cccc(-c2nc(Nc3ccc4c(cnn4C)c3)c3ccccc3n2)n1 [GW876731] | 1%
FC(F)(F)c1ccc(-c2ncn(CCCN3CCOCC3)c2-c2ccncc2)cc1 [SB-217780] | 7%
COc1cc(Nc2ccnc3ccc(C(F)(F)F)cc23)cc(OC)c1OC [GW577382] | 0%
CCS(=O)c1ccc(-c2coc3ccc(-c4nnc(C)o4)cc23)cc1 (stereo not drawn) | 0%
O=c1cc(N2CCOCC2)nc2n(Cc3ccc(F)c(Cl)c3)ccn12 [GSK2297099] | 0%
CCC(=O)c1c(-c2ccccc2)c2cc(Cl)ccc2c(=O)n1Cc1cc(S(C)(=O)=O)n(CCC(C)(C)O)n1 | 0%
Cn1c(=O)c(F)c(Nc2ccc(I)cc2F)c2c(=O)n(OC[C@H](O)CO)cnc21 | 0%
COc1cc(OC)cc(-c2cc3cnc(N)nc3nc2NC(=O)NC(C)(C)C)c1 | 54%
Fc1cccc(CSc2nnc(-c3ccc4c(c3)CCO4)o2)c1 | 1%
COc1cc(Nc2nccc(N3CCC(NC(=O)C4COc5ccccc5O4)C3)n2)cc(OC)c1OC (stereo not drawn) [GSK1379761] | 0%
O=C1NC(=O)C(c2ccccc2)=C1Nc1cccc(O)c1 [SB-390534] | 2%
CN(C)c1cc(-c2ccc3c(N)n[nH]c3c2)nc(N)n1 [GSK2219329] | 0%
Cc1ccc(Oc2ccc(Nc3ncnc4cc[nH]c34)cc2C)cn1 | 34%
CN1C(=O)C(Nc2ccccc2)=C(c2ccccc2)C1=O [SB-300079] | 12%

System: BMPR1B
Conditions: concentration: 1 μM, replicates: in singlicate; n = 1

SMILES | %Inh
Cc1cccc(-c2cc(-c3c[nH]nc3-c3ccccn3)ccn2)c1 [GW679395] | 2%
COc1ccc(-c2coc3ccc(-c4nnc(SCc5cccc(C#N)c5)o4)cc23)cc1 | 17%
COc1ccc(CNC(=O)NC2CCN(c3ccnc(Nc4ccc(F)cc4)n3)C2)cc1 (stereo not drawn) [GSK1379706] | 0%
COc1cc2ncn(-c3cc(OCc4ccncc4Br)c(C(N)=O)s3)c2cc1OC [GW854278] | 6%
Cc1nnc(-c2ccc(C)c(-c3ccc(C(=O)O)cc3)c2)o1 [GW608005] | 0%
COc1cc2ncn(-c3cc(OCCCc4ccccc4)c(C(N)=O)s3)c2cc1OC [GSK205189] | 0%
Cc1cc(Nc2nc(-c3cccc(C)n3)nc3ccccc23)ccn1 [GW872411] | 0%
Cc1ccc(-c2ccc3c(ccc4sc5c(c43)NC[C@@H](C)N=C5N(C)C)n2)cn1 | 0%
CCc1ccc(-c2ccc3c(c2)-c2nn(C)cc2S(=O)(=O)N3C)cc1 | 0%
Nc1n[nH]c2ncc(-c3ccccc3)cc12 [SB-517081] | 0%
Nc1ncnc2c1ncn2-c1cccc2ccccc12 [SKF-97184] | 0%
O=C(NCCNc1ccnc(Nc2ccc(F)cc2)n1)Nc1ccc2c(c1)OCO2 [GSK1379882] | 10%
O=C(Nc1n[nH]c2nc(-c3ccccc3)c(Br)cc12)C1CC1 [SB-708998] | 0%
Cl.NS(=O)(=O)c1cccc(Nc2cc(-c3ccc(F)cc3)n[nH]2)c1 [GW824645] | 0%
O=C(Nc1ccc2c(c1)OCO2)NC1CCN(c2ccnc(NCc3ccc(F)cc3)n2)CC1 [GSK1379859] | 0%
CC(C)(C)c1ccc(C(=O)Nc2cn3cc(-c4ccccc4)ccc3n2)cc1 | 0%
C[C@@H]1CC[C@H](C(=O)NC2CCCCC2)CN1c1cc(-c2ccc3c(N)n[nH]c3c2)nc(N)n1 [GSK2291363] | 0%
O=C(Nc1n[nH]c2nc(-c3ccccc3)c(Cl)cc12)C1CC1 [SB-734909] | 27%

SMILES | %Inh
COC(=O)c1c(-c2ccccc2)c2cc(Br)ccc2c(=O)n1Cc1ccc(NC(=O)CCC(=O)O)cc1 | 6%
O=C(Nc1n[nH]c2cc(-c3ccccc3F)ccc12)C1CC1 [SB-733371] | 24%
Cc1nc(N(C)[C@H]2CN(C(=O)CC#N)CC[C@H]2C)c2cc[nH]c2n1 | 10%
Cc1nn2c(=O)cc(N3CCOCC3)nc2n1Cc1cccc(Cl)c1Cl [GSK2342769] | 0%
Cc1cccc(-c2nc(Nc3ccc4c(cnn4C)c3)c3ccccc3n2)n1 [GW876731] | 0%
FC(F)(F)c1ccc(-c2ncn(CCCN3CCOCC3)c2-c2ccncc2)cc1 [SB-217780] | 0%
COc1cc(Nc2ccnc3ccc(C(F)(F)F)cc23)cc(OC)c1OC [GW577382] | 22%
CCS(=O)c1ccc(-c2coc3ccc(-c4nnc(C)o4)cc23)cc1 (stereo not drawn) | 6%
O=c1cc(N2CCOCC2)nc2n(Cc3ccc(F)c(Cl)c3)ccn12 [GSK2297099] | 0%
CCC(=O)c1c(-c2ccccc2)c2cc(Cl)ccc2c(=O)n1Cc1cc(S(C)(=O)=O)n(CCC(C)(C)O)n1 | 6%
Cn1c(=O)c(F)c(Nc2ccc(I)cc2F)c2c(=O)n(OC[C@H](O)CO)cnc21 | 0%
COc1cc(OC)cc(-c2cc3cnc(N)nc3nc2NC(=O)NC(C)(C)C)c1 | 0%
Fc1cccc(CSc2nnc(-c3ccc4c(c3)CCO4)o2)c1 | 5%
COc1cc(Nc2nccc(N3CCC(NC(=O)C4COc5ccccc5O4)C3)n2)cc(OC)c1OC (stereo not drawn) [GSK1379761] | 0%
O=C1NC(=O)C(c2ccccc2)=C1Nc1cccc(O)c1 [SB-390534] | 0%
CN(C)c1cc(-c2ccc3c(N)n[nH]c3c2)nc(N)n1 [GSK2219329] | 0%
Cc1ccc(Oc2ccc(Nc3ncnc4cc[nH]c34)cc2C)cn1 | 1%
CN1C(=O)C(Nc2ccccc2)=C(c2ccccc2)C1=O [SB-300079] | 0%
